According to the supplement of paper PMC10849652:
About 7,900 targets were measured; listed, in parts, are those with a hit and a random draw of the rest. About 0.6% of all pairs of compound and target were hits. Unmarked numbers belong to inactive results.

Legend:
Assay in all cases: log2 fold change, soluble protein after heating vs DMSO (PISA); higher = thermal stabilisation; K562 cells, 10 uM, 30 min; active = over 0.2 and 3.5 SD of the protein, either way, in both replicates (recomputed)
[1] = compound: CC1=C(C=C(C=C1)NC(=O)C2=CC(=CC=C2)C(C)(C)C#N)NC3=CC4=C(C=C3)N=CN(C4=O)C
Outline: (§1)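 K562 cells at 2×10^6 cells/mL were exposed to 10 μM compound for 30 min, then aliquots were heated for 3 min across 48°C-58°C, pooled, and extracted in PBS containing 0.5% NP-40 at 4°C. The supernatant after 21,000xg for 90 min was taken as soluble protein and measured by TMTpro 16plex LC-MS/MS with channel sums equalised. Thermal stability is reported relative to control samples, with values from duplicates. Fold changes are given on a log2 scale.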

[2] = compound: CC1=C(C=C(C=C1)NC(=O)C2=CC(=CC=C2)N(C)C)NC(=O)C3=CC=C(C=C3)O
Outline: as §1

[3] = compound: CC1=CC=C(C=C1)SC2=C3C=C(SC3=CN=C2)C(=O)N
Outline: as §1

[4] = compound: CC1=NC(=CC=C1)C2=C(N=C(N2)C(C)(C)C)C3=CC4=NC=CN=C4C=C3
Outline: as §1

Nexturastat A = compound: CCCCN(Cc1ccc(C(=O)NO)cc1)C(=O)Nc1ccccc1 [Nexturastat A]
Outline: as §1

vemurafenib = compound: CCCS(=O)(=O)Nc1ccc(F)c(C(=O)c2c[nH]c3ncc(-c4ccc(Cl)cc4)cc23)c1F [vemurafenib]
Outline: as §1

[5] = compound: CCCS(=O)(=O)Nc1ccc(F)c(C(=O)c2c[nH]c3ncc(Cl)cc23)c1F
Outline: as §1

[6] = compound: CCCc1cc(C)[nH]c(=O)c1CNC(=O)c1cc(-c2ccnc(N3CCN(C)CC3)c2)cc2c1cnn2C(C)C
Outline: as §1

givinostat = compound: CCN(CC)Cc1ccc2cc(COC(=O)Nc3ccc(C(=O)NO)cc3)ccc2c1 [givinostat]
Outline: as §1

barasertib = compound: CCN(CCCOc1ccc2c(Nc3cc(CC(=O)Nc4cccc(F)c4)[nH]n3)ncnc2c1)CCOP(=O)(O)O [barasertib]
Outline: as §1

[7] = compound: CC[C@@H]1C(=O)N(C)c2cnc(Nc3ccc(C(=O)NC4CCN(C)CC4)cc3OC)nc2N1C1CCCC1
Outline: as §1

volasertib = compound: CC[C@@H]1C(=O)N(C)c2cnc(Nc3ccc(C(=O)N[C@H]4CC[C@H](N5CCN(CC6CC6)CC5)CC4)cc3OC)nc2N1C(C)C [volasertib]
Outline: as §1

[8] = compound: CC[C@H](C)N1C=C(C2=C(C=C(C=C21)C3=CN=C(C=C3)N4CCNCC4)C(=O)NCC5=C(C=C(NC5=O)C)C)C
Outline: as §1

epoxomicin = compound: CC[C@H](C)[C@@H](C(=O)N[C@@H]([C@@H](C)O)C(=O)N[C@@H](CC(C)C)C(=O)[C@]1(CO1)C)NC(=O)[C@H]([C@@H](C)CC)N(C)C(=O)C [epoxomicin]
Outline: as §1

[9] = compound: CCn1c(C(=O)N(C2CC2)C2CC2)cc2c3c(ncn3C)c(Nc3cc(C)n(C)n3)nc21
Outline: as §1

[10] = compound: CCn1cc(-c2ccnc3[nH]c(-c4cccc(CN(C)C)c4)cc23)c(-c2ccc(NC(=O)N(C)C)cc2)n1
Outline: as §1

[11] = compound: CN(C)CC(=O)Nc1ccc2[nH]c(=O)c3ccccc3c2c1
Outline: as §1

rosiglitazone = compound: CN(CCOC1=CC=C(C=C1)C[C@H]2C(=O)NC(=O)S2)C3=CC=CC=N3 (racemic) [rosiglitazone]
Outline: as §1

[12] = compound: CN1C2=C(C3=C1C(=O)N(N=C3)CC4=CC(=CC=C4)N)SC(=C2)S(=O)C
Outline: as §1

[13] = compound: CN1CCC(CNc2ccc3ncc(-c4cccc(OC(F)(F)F)c4)n3n2)CC1
Outline: as §1

Chain of UniProt P18085 (P18085 whole entry, looked up): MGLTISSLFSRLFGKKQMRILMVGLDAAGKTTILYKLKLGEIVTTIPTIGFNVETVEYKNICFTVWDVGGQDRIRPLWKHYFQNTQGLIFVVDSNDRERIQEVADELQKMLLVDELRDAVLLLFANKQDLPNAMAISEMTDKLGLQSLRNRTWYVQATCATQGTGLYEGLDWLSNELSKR
Chain of UniProt O43865 (O43865 whole entry, looked up): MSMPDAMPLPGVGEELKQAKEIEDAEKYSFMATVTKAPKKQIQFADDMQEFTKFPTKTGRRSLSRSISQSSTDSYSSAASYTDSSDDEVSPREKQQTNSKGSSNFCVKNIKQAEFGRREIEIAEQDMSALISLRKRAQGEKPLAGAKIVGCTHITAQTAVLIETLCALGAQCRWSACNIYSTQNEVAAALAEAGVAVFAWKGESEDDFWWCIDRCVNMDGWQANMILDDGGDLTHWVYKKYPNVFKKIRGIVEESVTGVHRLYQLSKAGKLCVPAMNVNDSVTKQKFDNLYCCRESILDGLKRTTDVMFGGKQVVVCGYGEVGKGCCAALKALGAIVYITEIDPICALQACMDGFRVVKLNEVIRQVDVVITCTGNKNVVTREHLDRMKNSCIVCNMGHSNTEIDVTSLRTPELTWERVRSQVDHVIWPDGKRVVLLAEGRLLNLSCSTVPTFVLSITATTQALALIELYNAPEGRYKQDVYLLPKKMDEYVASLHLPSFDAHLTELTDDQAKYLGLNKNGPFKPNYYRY
Chain of UniProt Q9UKV3 (Q9UKV3 whole entry, looked up): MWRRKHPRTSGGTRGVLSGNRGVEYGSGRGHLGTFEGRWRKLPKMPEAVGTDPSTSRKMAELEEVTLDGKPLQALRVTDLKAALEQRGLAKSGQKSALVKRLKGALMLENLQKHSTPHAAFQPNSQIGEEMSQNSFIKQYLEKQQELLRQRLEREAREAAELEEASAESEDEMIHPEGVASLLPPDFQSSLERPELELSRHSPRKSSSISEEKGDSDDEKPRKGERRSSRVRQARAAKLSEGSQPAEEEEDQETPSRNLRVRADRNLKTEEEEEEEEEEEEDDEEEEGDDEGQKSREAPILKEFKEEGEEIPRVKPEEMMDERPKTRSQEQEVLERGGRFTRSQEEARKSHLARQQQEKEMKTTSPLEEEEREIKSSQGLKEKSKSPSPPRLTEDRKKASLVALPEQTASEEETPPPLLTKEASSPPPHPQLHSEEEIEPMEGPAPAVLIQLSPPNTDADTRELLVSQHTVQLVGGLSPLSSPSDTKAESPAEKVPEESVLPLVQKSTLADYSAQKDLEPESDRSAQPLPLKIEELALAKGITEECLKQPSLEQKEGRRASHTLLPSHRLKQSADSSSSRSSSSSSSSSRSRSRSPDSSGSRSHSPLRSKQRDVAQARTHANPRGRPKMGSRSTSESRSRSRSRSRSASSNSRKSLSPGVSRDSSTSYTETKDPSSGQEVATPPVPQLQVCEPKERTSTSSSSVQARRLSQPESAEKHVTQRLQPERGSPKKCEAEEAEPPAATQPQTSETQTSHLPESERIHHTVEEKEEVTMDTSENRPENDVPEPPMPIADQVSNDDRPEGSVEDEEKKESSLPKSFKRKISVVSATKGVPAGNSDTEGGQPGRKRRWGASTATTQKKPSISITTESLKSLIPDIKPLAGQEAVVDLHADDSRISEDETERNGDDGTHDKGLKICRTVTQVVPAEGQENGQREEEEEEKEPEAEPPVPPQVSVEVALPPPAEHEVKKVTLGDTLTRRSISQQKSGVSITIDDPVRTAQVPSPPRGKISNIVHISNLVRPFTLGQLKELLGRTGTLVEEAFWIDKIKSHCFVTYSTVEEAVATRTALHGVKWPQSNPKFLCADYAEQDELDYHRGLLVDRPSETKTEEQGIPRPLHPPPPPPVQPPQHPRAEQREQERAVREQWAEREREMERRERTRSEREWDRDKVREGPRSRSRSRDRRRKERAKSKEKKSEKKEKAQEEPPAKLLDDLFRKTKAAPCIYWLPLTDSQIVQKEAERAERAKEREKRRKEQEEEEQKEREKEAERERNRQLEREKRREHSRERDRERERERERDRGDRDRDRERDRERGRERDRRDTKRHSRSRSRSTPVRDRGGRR
Chain of UniProt Q16864 (Q16864 whole entry, looked up): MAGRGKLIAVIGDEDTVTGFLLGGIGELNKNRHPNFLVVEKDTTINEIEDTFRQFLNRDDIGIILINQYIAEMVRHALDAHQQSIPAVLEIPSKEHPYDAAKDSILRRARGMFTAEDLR
Chain of UniProt P30837 (P30837 whole entry, looked up): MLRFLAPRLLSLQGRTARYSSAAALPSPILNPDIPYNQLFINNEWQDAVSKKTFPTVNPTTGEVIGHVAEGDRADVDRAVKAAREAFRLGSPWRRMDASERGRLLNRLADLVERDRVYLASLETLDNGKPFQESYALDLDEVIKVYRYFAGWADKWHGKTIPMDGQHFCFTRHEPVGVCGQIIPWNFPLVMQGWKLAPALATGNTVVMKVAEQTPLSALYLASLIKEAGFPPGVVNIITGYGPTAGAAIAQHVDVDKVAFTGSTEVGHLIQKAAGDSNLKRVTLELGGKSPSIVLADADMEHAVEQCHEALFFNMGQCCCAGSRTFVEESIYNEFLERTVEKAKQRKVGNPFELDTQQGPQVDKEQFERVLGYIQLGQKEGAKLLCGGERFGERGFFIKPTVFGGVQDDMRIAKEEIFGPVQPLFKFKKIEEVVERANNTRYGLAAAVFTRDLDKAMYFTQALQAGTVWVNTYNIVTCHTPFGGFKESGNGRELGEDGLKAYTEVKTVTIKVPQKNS
Chain of UniProt Q9NQ11 (Q9NQ11 whole entry, looked up): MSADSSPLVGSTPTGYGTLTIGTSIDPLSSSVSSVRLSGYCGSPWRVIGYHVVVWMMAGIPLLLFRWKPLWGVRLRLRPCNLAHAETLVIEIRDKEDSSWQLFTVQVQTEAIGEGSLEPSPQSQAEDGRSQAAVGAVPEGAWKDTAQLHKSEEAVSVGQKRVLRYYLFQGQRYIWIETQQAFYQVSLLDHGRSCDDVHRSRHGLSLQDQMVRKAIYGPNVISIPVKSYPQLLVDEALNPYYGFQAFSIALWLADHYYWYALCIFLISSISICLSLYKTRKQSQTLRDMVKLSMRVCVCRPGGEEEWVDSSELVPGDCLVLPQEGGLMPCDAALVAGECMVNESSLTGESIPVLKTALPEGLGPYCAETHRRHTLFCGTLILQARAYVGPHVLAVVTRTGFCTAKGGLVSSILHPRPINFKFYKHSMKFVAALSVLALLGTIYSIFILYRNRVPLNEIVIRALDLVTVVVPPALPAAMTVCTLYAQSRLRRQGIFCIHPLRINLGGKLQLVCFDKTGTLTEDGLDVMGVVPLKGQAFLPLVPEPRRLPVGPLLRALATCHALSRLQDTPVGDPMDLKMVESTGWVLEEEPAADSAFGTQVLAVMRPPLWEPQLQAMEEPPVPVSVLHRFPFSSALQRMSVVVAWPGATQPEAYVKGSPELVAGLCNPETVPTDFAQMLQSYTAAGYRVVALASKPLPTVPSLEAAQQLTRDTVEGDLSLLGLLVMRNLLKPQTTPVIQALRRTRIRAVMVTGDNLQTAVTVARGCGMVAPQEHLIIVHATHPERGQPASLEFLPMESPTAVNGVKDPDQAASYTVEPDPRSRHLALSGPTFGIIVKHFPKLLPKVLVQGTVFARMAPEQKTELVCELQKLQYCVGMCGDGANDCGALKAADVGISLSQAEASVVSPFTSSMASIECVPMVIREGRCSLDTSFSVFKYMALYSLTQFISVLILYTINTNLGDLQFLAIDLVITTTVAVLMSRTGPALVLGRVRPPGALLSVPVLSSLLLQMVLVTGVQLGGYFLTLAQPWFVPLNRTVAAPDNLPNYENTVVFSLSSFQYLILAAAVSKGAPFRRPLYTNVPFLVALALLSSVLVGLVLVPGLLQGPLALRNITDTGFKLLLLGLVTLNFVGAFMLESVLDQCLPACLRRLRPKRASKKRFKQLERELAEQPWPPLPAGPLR
Chain of UniProt Q9UJX6 (Q9UJX6 whole entry, looked up): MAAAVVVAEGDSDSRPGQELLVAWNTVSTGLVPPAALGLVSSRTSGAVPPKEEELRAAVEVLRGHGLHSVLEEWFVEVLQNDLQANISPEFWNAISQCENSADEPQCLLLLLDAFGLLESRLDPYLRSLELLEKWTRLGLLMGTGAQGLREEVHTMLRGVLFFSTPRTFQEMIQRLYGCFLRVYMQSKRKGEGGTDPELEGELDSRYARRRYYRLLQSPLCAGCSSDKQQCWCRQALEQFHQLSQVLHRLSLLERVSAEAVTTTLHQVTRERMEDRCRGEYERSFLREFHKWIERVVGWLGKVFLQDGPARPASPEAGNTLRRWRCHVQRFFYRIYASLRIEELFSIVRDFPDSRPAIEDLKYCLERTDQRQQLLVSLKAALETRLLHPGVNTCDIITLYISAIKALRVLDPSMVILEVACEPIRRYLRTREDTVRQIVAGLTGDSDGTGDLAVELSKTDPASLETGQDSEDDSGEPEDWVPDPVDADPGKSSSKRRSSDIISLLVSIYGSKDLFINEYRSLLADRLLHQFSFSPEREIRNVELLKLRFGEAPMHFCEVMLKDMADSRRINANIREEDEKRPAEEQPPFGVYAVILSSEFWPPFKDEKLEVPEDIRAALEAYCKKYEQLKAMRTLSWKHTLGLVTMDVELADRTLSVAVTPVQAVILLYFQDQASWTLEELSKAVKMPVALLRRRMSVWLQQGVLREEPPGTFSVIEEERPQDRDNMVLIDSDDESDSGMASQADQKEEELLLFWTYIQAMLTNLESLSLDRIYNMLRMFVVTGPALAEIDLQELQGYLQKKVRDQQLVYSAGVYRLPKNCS

Target	log2 fold change [1]	log2 fold change [2]	log2 fold change [3]	log2 fold change [4]	log2 fold change (Nexturastat A)	log2 fold change (vemurafenib)	log2 fold change [5]	log2 fold change [6]	log2 fold change (givinostat)	log2 fold change (barasertib)	log2 fold change [7]	log2 fold change (volasertib)	log2 fold change [8]	log2 fold change (epoxomicin)	log2 fold change [9]	log2 fold change [10]	log2 fold change [11]	log2 fold change (rosiglitazone)	log2 fold change [12]	log2 fold change [13]
BCL9L (UniProt Q86UU0)	-0.046	-0.012	0.005	-0.033	-0.033	-0.037	-0.014	-0.029	0.043	-0.001	0	0.036	0.044	0.038	0.04	-0.024	-0.003	0.088	-0.023	-0.019
ADRM1 (UniProt Q16186)	0.067	0.009	-0.013	0.024	0.104	-0.022	-0.028	0.01	0.034	-0.021	0.122	0.197	0.024	-0.083	0.04	-0.013	-0.006	0	0.045	0.062
ATP13A2 (UniProt Q9NQ11)	0.017	0.009	0.035	0.055	0.001	0.085	-0.037	0.014	-0.044	-0.052	-0.141	-0.103	-0.074	0.003	0.012	-0.031	-0.002	0.066	0.058	-0.509 (active)
AHCYL1 (UniProt O43865)	-0.103	0.003	-0.061	0.011	0.014	-0.029	-0.015	-0.039	-0.026	-0.036	0.021	0.036	-0.099	-0.007	-0.027	-0.097	0.018	0.018	-0.115	-0.063
ARF4 (UniProt P18085)	0.022	-0.014	0	0.012	-0.095	0.02	0.022	0.023	0.016	0.048	0.064	0.094	0.009	0.112	-0.008	0.014	0.041	-0.033	-0.076	0.097
ALDH18A1 (UniProt P54886)	-0.179	0.002	-0.04	0.101	0.035	0.068	0.057	-0.137	0.141	0.214	-0.418	-0.713 (active)	0.092	0.1	-0.117	-0.208	0.041	0.148	0.054	-0.054
ACIN1 (UniProt Q9UKV3)	-0.028	0.039	-0.015	-0.013	0.044	0	0.014	0.023	0.105	-0.008	-0.017	-0.056	-0.012	-0.048	-0.057	0.004	-0.034	0.008	-0.021	-0.097
ATP6V1H (UniProt Q9UI12)	0.028	-0.016	0.045	0.014	-0.008	-0.004	0.077	0.022	0.03	0.018	-0.085	-0.093	0.069	0.098	0.041	-0.244 (active)	0.012	0.048	-0.026	-0.069
ANAPC2 (UniProt Q9UJX6)	0.031	-0.015	-0.001	0.069	-0.045	0.027	0.047	-0.049	0.042	0.022	-0.071	-0.338 (active)	0.023	-0.031	-0.027	-0.018	0.004	0.191	0.03	-0.001
BCLAF1 (UniProt Q9NYF8)	0.012	-0.102	0.004	0.128	0.098	0.225	0.097	0.009	0.137	-0.071	-0.089	-0.08	0.024	-0.027	-0.016	-0.002	0.099	0.018	-0.015	0.024
ASNS (UniProt P08243)	0.008	0.007	0.026	0.025	-0.045	0.007	0.013	0	-0.004	-0.004	-0.01	0.015	0.008	0.021	0.008	-0.051	-0.008	0.003	-0.064	-0.037
ALDH1B1 (UniProt P30837)	0.054	0.008	0.128	0.017	-0.104	0.011	0.032	-0.016	0.032	-0.001	-0.036	0.05	-0.005	0.032	-0.05	-0.113	0.001	0.048	-0.095	0.058
ACADVL isoform 3 (UniProt P49748)	-0.004	0.01	0.024	-0.002	-0.073	-0.009	0.01	-0.002	0.026	0.006	0.119	0.099	-0.007	0.025	0.008	-0.014	0.004	-0.004	-0.054	-0.045
AGPAT3 isoform 3 (UniProt Q9NRZ7)	0.019	0	0.016	0.003	-0.076	-0.001	0.043	-0.039	0.008	0.057	-0.095	-0.211 (active)	0.017	0.02	0.004	-0.082	0.012	0.011	-0.069	0.001
ALDH9A1 isoform 3 (UniProt P49189)	0.01	0.012	0.03	0.01	-0.049	0.006	0.006	-0.019	-0.005	0.01	0	-0.003	-0.048	0.011	0.003	-0.025	-0.01	-0.004	-0.065	-0.027
ATP6V1F isoform 2 (UniProt Q16864)	-0.139	0.034	0.011	0.06	0.146	0.123	-0.055	0.038	-0.044	0.072	0.01	-0.036	-0.043	0.525 (active)	-0.02	0.02	0.165	0.003	0.033	0.056
